# p-CIP stab down: p/CIP protein destabilization; decrease of EGFP signal, % at 10 µM; AID 1984; hit rate 0.01% among 290,000; F442A p/CIP-EGFP cells, EGFP fluorescence, 16 h;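 active = EGFP signal decrease of at least 30% at 10 µM or well 3 SD below plate mean, unless failing retest; inactive = the rest, including hits failing retest or dose response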
# GRIN3A LBD mod: NR3A (human) ligand-binding domain modulation | AID 1259313 | Tm shift relative to glycine control, % at 25 µM | hit rate 2.5% among 340,000 | NR3A LBD differential scanning fluorimetry, Tm shift; 0% = protein alone, 100% = glycine-bound protein;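 active = melting temperature shift of at least 10% of the positive control shift, at one fixed dose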
# beta cell repl: induces beta-cell replication in MIN6 cells; MIN6 cells proliferation, ATPlite luminescence, 48 h; cells starved in 0.2% serum; 100% = growth in 10% serum; proliferation, % at 10 µM; hit rate 0.29% among 330,000;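 active = compounds whose signal lies at least 3.5 SD above the mean of all wells on their plate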;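 note: 0% = DMSO-treated cells in low-serum medium and 100% = 10% serum control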
# FAS-TE inh: FAS thioesterase (human) inhibition. P49327. recombinant FAS-TE, OMFH fluorogenic substrate, fluorescence endpoint. inhibition, % at 15 µM. hit rate 0.67% among 360,000. AID 602261;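 active = compounds whose normalised, plate-corrected inhibition of enzyme fluorescence in the single-dose primary screen is 50% or more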;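 note: 0% = DMSO with enzyme and 100% = substrate without enzyme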
# MPTP inh: blocks calcium-induced mitochondrial swelling; hit rate 1.4% among 360,000; inhibition, % at 10 µM; isolated mouse mitochondria, Ca2+ swelling absorbance, 30 min;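 active = inhibition of 50% or more, scaled per plate between neutral and stimulator controls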;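 note: 0% = DMSO wells given calcium and 100% = 1 mM EGTA wells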
# Rh123 counter: membrane potential counter-screen of mitochondrial pore inhibitors; shares compounds with MPTP inh; isolated mitochondria, Rhodamine 123 fluorescence; inhibition, % at 10 µM; hit rate 78% among 5,000; AID 624504; in the data active = inhibition above about 22%;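 note: 0% = DMSO vehicle and 100% = positive control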
# * marks the source's active call; other numbers are inactive results; . = no result shown. An excerpt weighted towards active compounds, which were near 4.1% of everything screened.
SMILES,p-CIP stab down,GRIN3A LBD mod,beta cell repl,FAS-TE inh,MPTP inh,Rh123 counter
Cc1cc(C)nc(SCC(=O)N/N=C\C(Br)=C\c2ccccc2)n1,3,0,-6,8,71*,66*
O=C(O)CNC(=O)c1ccc(Oc2c(F)c(F)c(Oc3ccc(C(=O)NCC(=O)O)cc3)c(F)c2F)cc1,1,-3,3,-10,0,.
CCOC(=O)c1ccc(NC(=S)NC2CCCC2)cc1,6,-6,0,2,95*,96*
CCOC(=O)c1sc(NC(=O)CSc2n[nH]c(-c3ccc(Cl)cc3Cl)n2)c(C#N)c1C,-8,33*,-6,-43,83*,83*
O=C(Nc1ccccc1)Nc1ccc(-n2ccc(C(F)(F)F)n2)cc1,-8,7,-4,4,79*,82*
O=C(CN(c1ccccn1)S(=O)(=O)c1ccc(F)cc1)Nc1ccc(F)cc1F,-1,2,2,-4,0,.
CCc1c(C(=O)Nc2cc(C)cc(C)c2)[nH]c(C)c1C(C)=O,-8,-12,-2,7,79*,84*
Cn1ccc2c(-c3ccc(C(=O)O)cc3)cc3c(c21)C1CCC3O1 (stereo not given),.,.,.,-10,-2,.
O=C(Nc1ccc(Cl)cc1)Nc1cc([N+](=O)[O-])ccc1F,14,3,-3,2,93*,93*
CN(c1ccccc1)S(=O)(=O)c1ccc(NC(=O)c2ccc(F)cc2)cc1,.,-14,-3,28,58*,61*
N#Cc1ccc(C(=O)N2CCC3CC2c2cc(-c4ccc(F)cc4)ccc23)cc1 (stereo not given),.,0,.,18,-1,.
COc1ccc(CNC(=O)/C=C/[C@H]2O[C@@H](n3ccc(=O)[nH]c3=O)[C@H](O)[C@@H]2O)cc1,.,.,.,-6,0,.
COc1ccc(-c2ccc(C(=O)Nc3ccc4c(c3)OCO4)c3occc23)c(C)c1,.,.,.,29,0,.
COc1ccc(NC(=O)COc2ccc(N(C)S(=O)(=O)c3ccc(Cl)cc3)cc2)cc1OC,.,-6,-7,16,76*,90*
O=C(COc1ccc(F)cc1)NCCCn1ccnc1,10,1,-2,-6,1,.
CC(O)(c1cccc(F)c1)c1nc(-c2csc3ccccc23)cs1 (stereo not given),.,.,.,27,2,.
NC(=O)N/N=C\c1cc(Br)ccc1O,-3,-5,0,-4,-4,.
O=C(Nc1ccc([N+](=O)[O-])cc1)c1cc(Cl)sc1Cl,8,-4,-4,17,89*,85*
Cc1ccc(NC(=O)c2cccs2)cc1S(=O)(=O)Nc1cccc(Cl)c1,4,35*,-1,32,60*,68*
CC(C)[C@@H]1Cc2[nH]n(C)c(=O)c2[C@H](c2ccc(Cl)cc2)O1,.,.,.,-2,1,.
CCOC(=O)C1=C(Cn2cnc3ccccc32)NC(=O)NC1c1cc(C)ccc1C (stereo not given),-7,-3,-3,6,0,.
COc1ccc(-c2cc(=O)n(-c3ccc([N+](=O)[O-])cc3)[nH]2)cc1,-17,9,0,6,97*,71*

# Screens as filed in PubChem BioAssay.
